Inconclusive results are not listed. Entries that show only a call come without a potency. Calls of active or inactive are those of the source. The call rests on the fitted dose curve; in most records, active means well fitted inhibition curve with a large enough effect; inconclusive means small, poorly fitted or top-dose-only effect; inactive means flat fitted curve, though single readings scatter.
tested on: astro; test: Drug repurposing screens with cells derived from glioblastoma tumor samples (AID 1345199); settings: viability, ATP luminescence, 48 h; series mostly up to 45.9 µM; further: nearly all actives have a fitted effect of over 40% in size
Method: CD133+ cells were isolated from GBM patient biopsies and cultured as neurospheres. Neurospheres from four patients were used to screen the NCATS pharmaceutical collection (NPC) library of approved drugs and bioactive compounds. […] The neurospheres were incubated with drugs for 48 hours in 1536-well format, then assayed with an ATP content cell viability assay. […] These hits were cherry picked to confirm activity in the four original GBM lines screened plus three other slower growing GMB lines (unable to yield enough cells for a full primary screen). Variable activities of the confirmed primary hits in the different GBM patient lines were observed. The patient line 206 responded to the greatest number of compounds and line 923 responded to the least amount of active compounds.
Potency means the concentration at half of the fitted maximal effect.

**Q.** `CN1CC(=O)N/C1=N/C(=O)Nc1cccc(Cl)c1` was tested. Which Potency did it give?
**A.** inactive

**Q.** How did the Potency turn out when `CCOc1ccc2nc(S(N)(=O)=O)sc2c1` was run?
**A.** inactive

**Q.** Which Potency does the source give for `CC1(C)S[C@@H]2[C@H](NC(=O)[C@H](N)c3ccccc3)C(=O)N2[C@H]1C(=O)O` here?
**A.** inactive

**Q.** With `CN1CCN(c2cc3c(nn2)Oc2ccccc2N3C)CC1` as the compound, how does the Potency read?
**A.** inactive

**Q.** For `CC1(C)C[C@@H]1C(=O)N/C(=C\CCCCSC[C@H](N)C(=O)O)C(=O)O`, which Potency is on record?
**A.** inactive

**Q.** `CCOC(=O)c1ccccc1O` was tested. Which Potency did it give?
**A.** inactive

**Q.** For `C=CCN1C(=O)C(CC(C)C)NC1=S` (stereo not given), which Potency is on record?
**A.** inactive

**Q.** Which Potency does the source give for `Cc1onc(-c2c(F)cccc2Cl)c1C(=O)N[C@@H]1C(=O)N2[C@@H]1SC(C)(C)[C@@H]2C(=O)O` here?
**A.** inactive

**Q.** `CC[C@H]1OC(=O)[C@H](C)[C@@H](O[C@H]2C[C@@](C)(OC)[C@@H](O)[C@H](C)O2)[C@H](C)[C@@H](O[C@@H]2O[C@H](C)C[C@H](N(C)C)[C@H]2O)[C@](C)(O)C[C@@H](C)C(=O)[C@H](C)[C@@H](O)[C@]1(C)O` was tested. Which Potency did it give?
**A.** inactive

**Q.** For `CN1[C@@H]2CC[C@H]1CC(OC(=O)C(CO)c1ccccc1)C2` (stereo not given in full), which Potency is on record?
**A.** inactive

**Q.** For `CC(C(=O)O)c1ccc(C(=O)c2ccccc2)s1` (stereo not given), which Potency is on record?
**A.** inactive

**Q.** For `N=C(N)N`, which Potency is on record?
**A.** inactive

**Q.** With `CC(C)Cc1ccc([C@H](C)C(=O)O)cc1` as the compound, how does the Potency read?
**A.** inactive

**Q.** Which Potency does the source give for `Cc1nc2ccccc2n1Cc1ccc(Cl)cc1` here?
**A.** 3.16 µM (active)

**Q.** With `O=c1[nH]c2ccccc2n1CCCN1CCN(C(c2ccccc2)c2ccccc2)CC1` as the compound, how does the Potency read?
**A.** inactive

**Q.** With `COc1ccc(/C=C/C(=O)Nc2ccccc2C(=O)O)cc1OC` as the compound, how does the Potency read?
**A.** 17.8 µM (active)

**Q.** For `CCCCCCCCCCCCCCCCCC(=O)O`, which Potency is on record?
**A.** inactive

**Q.** For `Nc1ccc(C(=O)O)c(O)c1`, which Potency is on record?
**A.** inactive

**Q.** With `C#CC1(O)CC[C@H]2[C@@H]3CCC4=CCCC[C@@H]4[C@H]3CC[C@@]21C` (stereo not given in full) as the compound, how does the Potency read?
**A.** inactive

**Q.** How did the Potency turn out when `CN1[C@@H]2CC[C@H]1CC(OC(c1ccccc1)c1ccccc1)C2` (stereo not given in full) was run?
**A.** inactive

**Q.** `CO[C@H]1C[C@@H]2CC[C@@H](C)[C@@](O)(O2)C(=O)C(=O)N2CCCC[C@H]2C(=O)O[C@H]([C@H](C)C[C@@H]2CC[C@@H](O)[C@H](OC)C2)CC(=O)[C@H](C)C=C(C)[C@@H](O)[C@@H](OC)C(=O)[C@H](C)C[C@H](C)/C=C/C=CC=C1C` was tested. Which Potency did it give?
**A.** 35.5 µM (active)

**Q.** How did the Potency turn out when `COc1cc(CNC(=O)CCCC/C=C/C(C)C)ccc1O` was run?
**A.** inactive

**Q.** `CC1(C)[C@@H](O)CC[C@]2(C)[C@H]3C(=O)C=C4[C@@H]5C[C@@](C)(C(=O)O)CC[C@]5(C)CC[C@@]4(C)[C@]3(C)CC[C@@H]12` was tested. Which Potency did it give?
**A.** inactive

**Q.** Which Potency does the source give for `Cc1c(N)c(=O)n(-c2ccccc2)n1C` here?
**A.** inactive

**Q.** How did the Potency turn out when `Cc1[nH]cnc1CN1CCc2c(c3ccccc3n2C)C1=O` was run?
**A.** inactive

**Q.** For `CC(N)C(=O)OC(C)(C)Cc1ccc(Cl)cc1` (stereo not given), which Potency is on record?
**A.** inactive

**Q.** How did the Potency turn out when `COc1cc(/C=C/C(=O)N2CCN(CC(=O)N3CCCC3)CC2)cc(OC)c1OC` was run?
**A.** inactive

**Q.** With `CC(C(=O)O)c1ccc(C(=O)c2cccs2)cc1` (stereo not given) as the compound, how does the Potency read?
**A.** inactive

**Q.** For `Nc1c(CC(=O)O)cccc1C(=O)c1ccc(Br)cc1`, which Potency is on record?
**A.** inactive

**Q.** With `C=CC(N)CCC(=O)O` (stereo not given) as the compound, how does the Potency read?
**A.** inactive

**Q.** For `Nc1ccc([N+](=O)[O-])cc1O`, which Potency is on record?
**A.** inactive

**Q.** `CN1[C@@H](CC(=O)c2ccccc2)CCC[C@H]1C[C@H](O)c1ccccc1` was tested. Which Potency did it give?
**A.** inactive

**Q.** How did the Potency turn out when `O=C(CCN1CCN(CCO)CC1)N1c2ccccc2Sc2ccc(C(F)(F)F)cc21` was run?
**A.** inactive

**Q.** For `CCCCCCOc1ccccc1C(N)=O`, which Potency is on record?
**A.** 14.1 µM (active)

**Q.** `CCCSc1ccc2nc(NC(=O)OC)[nH]c2c1` was tested. Which Potency did it give?
**A.** 0.501 µM (active)

**Q.** For `CC(=O)SCC(CC(=O)c1ccc(C)cc1)C(=O)O` (stereo not given), which Potency is on record?
**A.** inactive

**Q.** For `O=C1CN(/N=C/c2ccc([N+](=O)[O-])o2)C(=O)N1`, which Potency is on record?
**A.** inactive

**Q.** With `O=C(O)Cc1cccc(-c2cc(CCCCCCc3ccc(O[C@H]4O[C@H](CO)[C@@H](O)[C@H](O)[C@@H]4O)c(-c4cccc(CC(=O)O)c4)c3)ccc2O[C@H]2O[C@H](CO)[C@@H](O)[C@H](O)[C@@H]2O)c1` as the compound, how does the Potency read?
**A.** inactive

**Q.** For `CCCC(=O)OC[C@@H](OC(=O)CCC)[C@@H](OC(=O)CCC)[C@H](Cn1c2nc(=O)[nH]c(=O)c-2nc2cc(C)c(C)cc21)OC(=O)CCC`, which Potency is on record?
**A.** inactive

**Q.** With `C[N+](C)(C)CCOP(=O)(O)OP(=O)([O-])OC[C@H]1O[C@@H](n2ccc(N)nc2=O)[C@H](O)[C@@H]1O` as the compound, how does the Potency read?
**A.** inactive
